Measurements published in the supplement of paper PMC10849652.
About 7,900 targets were measured; listed, in parts, are those with a hit and a random draw of the rest. About 0.6% of all pairs of compound and target were hits. Values without a mark were called inactive.

Columns and labels:
Experiment in all cases: log2 fold change, soluble protein after heating vs DMSO (PISA); higher = thermal stabilisation; K562 cells, 10 uM, 30 min; active = over 0.2 and 3.5 SD of the protein, either way, in both replicates (recomputed)
IRAK-1-4 Inhibitor I = compound: C1COCCN1CCN2C3=CC=CC=C3N=C2NC(=O)C4=CC(=CC=C4)[N+](=O)[O-] [IRAK-1-4 Inhibitor I]
How it was run: (§1)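 K562 cells at 2×10^6 cells/mL were treated for 30 min with 10 μM compound, and aliquots were heated for 3 min over 48°C-58°C before pooling. Extraction used PBS with 0.5% NP-40 at 4°C, and soluble protein was the supernatant after 21,000xg for 90 min, measured by TMTpro 16plex LC-MS/MS with channel sums equalised. Thermal stability values, relative to control samples and from duplicates, are log2 fold changes.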

ibrutinib = compound: C=CC(=O)N1CCC[C@@H](n2nc(-c3ccc(Oc4ccccc4)cc3)c3c(N)ncnc32)C1 [ibrutinib]
How it was run: as §1

[1] = compound: CC(=O)c1cnc2ccc(-c3cc(Cl)c(O)c(Cl)c3)nc2c1N[C@H]1CC[C@H](CN(C)C)CC1
How it was run: as §1

ralimetinib = compound: CC(C)(C)Cn1c(N)nc2ccc(-c3[nH]c(C(C)(C)C)nc3-c3ccc(F)cc3)nc21 [ralimetinib]
How it was run: as §1

[2] = compound: CC(C)(O)CC(=O)NCCn1ccc2ncnc(Nc3ccc(Oc4cccc(C(F)(F)F)c4)c(Cl)c3)c21
How it was run: as §1

[3] = compound: CC(C)C1=C2N=C(C=C(N2N=C1)NCC3=CC=CC=C3)NCCCCCCN
How it was run: as §1

[4] = compound: CC(C)C[C@@H](C=O)NC(=O)[C@H](CC(C)C)NC(=O)[C@H](CC(C)C)NC(=O)OCc1ccccc1
How it was run: as §1

pinometostat = compound: CC(C)N(C[C@H]1O[C@@H](n2cnc3c(N)ncnc32)[C@H](O)[C@@H]1O)[C@H]1C[C@@H](CCc2nc3cc(C(C)(C)C)ccc3[nH]2)C1 [pinometostat]
How it was run: as §1

[5] = compound: CC1=C(C(CC(=O)N1)C2=CC=C(C=C2)C(F)(F)F)C(=O)NC3=C(C=C4C(=C3)C=NN4)F
How it was run: as §1

[6] = compound: CC1=C(C2=C(C=C1)C(=O)C3=CC=CC=C3N2CCCN)C
How it was run: as §1

[7] = compound: CC1=C(C=C(C=C1)NC(=O)C2=CC(=CC=C2)C(C)(C)C#N)NC3=CC4=C(C=C3)N=CN(C4=O)C
How it was run: as §1

[8] = compound: CC1=C(C=C(C=C1)NC(=O)C2=CC(=CC=C2)N(C)C)NC(=O)C3=CC=C(C=C3)O
How it was run: as §1

[9] = compound: CC1=CC=C(C=C1)SC2=C3C=C(SC3=CN=C2)C(=O)N
How it was run: as §1

[10] = compound: CC1=NC(=CC=C1)C2=C(N=C(N2)C(C)(C)C)C3=CC4=NC=CN=C4C=C3
How it was run: as §1

Nexturastat A = compound: CCCCN(Cc1ccc(C(=O)NO)cc1)C(=O)Nc1ccccc1 [Nexturastat A]
How it was run: as §1

vemurafenib = compound: CCCS(=O)(=O)Nc1ccc(F)c(C(=O)c2c[nH]c3ncc(-c4ccc(Cl)cc4)cc23)c1F [vemurafenib]
How it was run: as §1

[11] = compound: CCCS(=O)(=O)Nc1ccc(F)c(C(=O)c2c[nH]c3ncc(Cl)cc23)c1F
How it was run: as §1

[12] = compound: CCCc1cc(C)[nH]c(=O)c1CNC(=O)c1cc(-c2ccnc(N3CCN(C)CC3)c2)cc2c1cnn2C(C)C
How it was run: as §1

givinostat = compound: CCN(CC)Cc1ccc2cc(COC(=O)Nc3ccc(C(=O)NO)cc3)ccc2c1 [givinostat]
How it was run: as §1

barasertib = compound: CCN(CCCOc1ccc2c(Nc3cc(CC(=O)Nc4cccc(F)c4)[nH]n3)ncnc2c1)CCOP(=O)(O)O [barasertib]
How it was run: as §1

UniProt Q8N1B4, sequence (Q8N1B4 whole entry, looked up): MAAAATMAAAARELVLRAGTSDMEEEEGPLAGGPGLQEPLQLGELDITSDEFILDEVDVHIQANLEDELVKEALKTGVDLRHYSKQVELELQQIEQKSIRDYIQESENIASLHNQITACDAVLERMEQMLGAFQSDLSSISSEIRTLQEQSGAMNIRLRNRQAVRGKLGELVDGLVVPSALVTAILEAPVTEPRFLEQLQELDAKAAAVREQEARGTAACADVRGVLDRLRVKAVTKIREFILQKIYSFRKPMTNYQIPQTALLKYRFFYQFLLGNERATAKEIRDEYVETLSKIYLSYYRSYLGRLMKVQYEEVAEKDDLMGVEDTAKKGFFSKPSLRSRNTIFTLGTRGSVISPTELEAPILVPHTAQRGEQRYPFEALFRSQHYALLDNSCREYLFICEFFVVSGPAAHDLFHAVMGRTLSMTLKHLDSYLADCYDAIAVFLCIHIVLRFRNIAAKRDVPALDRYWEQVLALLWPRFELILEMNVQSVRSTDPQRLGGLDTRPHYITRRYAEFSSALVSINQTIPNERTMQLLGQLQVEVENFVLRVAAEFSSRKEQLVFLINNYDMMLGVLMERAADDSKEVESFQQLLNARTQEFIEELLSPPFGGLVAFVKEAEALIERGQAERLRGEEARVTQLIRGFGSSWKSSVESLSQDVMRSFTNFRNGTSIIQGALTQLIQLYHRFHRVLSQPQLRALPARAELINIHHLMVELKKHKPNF
UniProt P13010, sequence (P13010 whole entry, looked up): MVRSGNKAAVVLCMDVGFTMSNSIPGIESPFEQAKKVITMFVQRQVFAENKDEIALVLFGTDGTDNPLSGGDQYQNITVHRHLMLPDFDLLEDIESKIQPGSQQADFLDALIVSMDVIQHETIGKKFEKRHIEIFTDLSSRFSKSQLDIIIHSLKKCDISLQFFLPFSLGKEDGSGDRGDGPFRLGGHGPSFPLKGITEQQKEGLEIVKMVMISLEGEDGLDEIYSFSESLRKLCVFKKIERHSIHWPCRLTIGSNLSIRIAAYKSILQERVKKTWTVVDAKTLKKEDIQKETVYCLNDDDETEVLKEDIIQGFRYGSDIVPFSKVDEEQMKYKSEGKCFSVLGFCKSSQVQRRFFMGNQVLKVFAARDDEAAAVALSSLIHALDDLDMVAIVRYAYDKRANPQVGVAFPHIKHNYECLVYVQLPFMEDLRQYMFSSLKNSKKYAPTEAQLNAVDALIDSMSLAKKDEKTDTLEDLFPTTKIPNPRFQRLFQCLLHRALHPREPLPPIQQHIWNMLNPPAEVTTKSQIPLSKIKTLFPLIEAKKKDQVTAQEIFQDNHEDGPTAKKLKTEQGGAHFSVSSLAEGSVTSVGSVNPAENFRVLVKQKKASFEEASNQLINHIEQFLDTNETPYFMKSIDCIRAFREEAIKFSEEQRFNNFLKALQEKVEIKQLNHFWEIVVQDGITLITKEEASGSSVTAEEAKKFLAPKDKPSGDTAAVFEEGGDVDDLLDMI
UniProt Q6ZXV5, sequence (Q6ZXV5 whole entry, looked up): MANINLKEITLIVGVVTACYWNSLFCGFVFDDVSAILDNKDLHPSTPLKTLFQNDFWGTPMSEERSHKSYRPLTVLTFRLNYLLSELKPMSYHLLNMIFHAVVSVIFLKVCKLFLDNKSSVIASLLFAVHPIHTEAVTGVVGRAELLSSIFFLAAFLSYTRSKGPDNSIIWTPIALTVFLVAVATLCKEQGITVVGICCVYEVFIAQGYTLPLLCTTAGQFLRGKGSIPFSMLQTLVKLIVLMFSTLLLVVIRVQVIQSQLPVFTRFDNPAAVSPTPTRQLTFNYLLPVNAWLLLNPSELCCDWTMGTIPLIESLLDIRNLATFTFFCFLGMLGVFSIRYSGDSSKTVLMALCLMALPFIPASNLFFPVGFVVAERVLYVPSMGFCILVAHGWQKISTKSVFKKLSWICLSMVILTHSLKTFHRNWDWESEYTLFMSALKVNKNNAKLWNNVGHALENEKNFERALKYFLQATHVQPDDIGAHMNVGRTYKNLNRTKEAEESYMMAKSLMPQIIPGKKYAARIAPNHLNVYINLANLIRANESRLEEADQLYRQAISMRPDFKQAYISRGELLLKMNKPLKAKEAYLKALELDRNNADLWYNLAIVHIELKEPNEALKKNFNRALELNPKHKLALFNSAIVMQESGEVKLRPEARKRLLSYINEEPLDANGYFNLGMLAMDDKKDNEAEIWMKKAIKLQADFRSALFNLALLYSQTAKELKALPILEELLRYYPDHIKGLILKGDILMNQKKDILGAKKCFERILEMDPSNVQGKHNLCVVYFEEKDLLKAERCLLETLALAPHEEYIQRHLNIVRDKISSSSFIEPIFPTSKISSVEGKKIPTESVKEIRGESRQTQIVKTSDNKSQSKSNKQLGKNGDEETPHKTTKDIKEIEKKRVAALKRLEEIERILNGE
UniProt Q9UK41, sequence (Q9UK41 whole entry, looked up): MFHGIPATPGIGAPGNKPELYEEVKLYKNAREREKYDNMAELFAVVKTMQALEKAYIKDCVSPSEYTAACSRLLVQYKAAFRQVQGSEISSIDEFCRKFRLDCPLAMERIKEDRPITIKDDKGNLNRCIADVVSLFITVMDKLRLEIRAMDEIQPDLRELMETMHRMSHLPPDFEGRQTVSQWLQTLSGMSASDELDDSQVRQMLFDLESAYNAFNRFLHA
UniProt Q14139, sequence (Q14139 whole entry, looked up): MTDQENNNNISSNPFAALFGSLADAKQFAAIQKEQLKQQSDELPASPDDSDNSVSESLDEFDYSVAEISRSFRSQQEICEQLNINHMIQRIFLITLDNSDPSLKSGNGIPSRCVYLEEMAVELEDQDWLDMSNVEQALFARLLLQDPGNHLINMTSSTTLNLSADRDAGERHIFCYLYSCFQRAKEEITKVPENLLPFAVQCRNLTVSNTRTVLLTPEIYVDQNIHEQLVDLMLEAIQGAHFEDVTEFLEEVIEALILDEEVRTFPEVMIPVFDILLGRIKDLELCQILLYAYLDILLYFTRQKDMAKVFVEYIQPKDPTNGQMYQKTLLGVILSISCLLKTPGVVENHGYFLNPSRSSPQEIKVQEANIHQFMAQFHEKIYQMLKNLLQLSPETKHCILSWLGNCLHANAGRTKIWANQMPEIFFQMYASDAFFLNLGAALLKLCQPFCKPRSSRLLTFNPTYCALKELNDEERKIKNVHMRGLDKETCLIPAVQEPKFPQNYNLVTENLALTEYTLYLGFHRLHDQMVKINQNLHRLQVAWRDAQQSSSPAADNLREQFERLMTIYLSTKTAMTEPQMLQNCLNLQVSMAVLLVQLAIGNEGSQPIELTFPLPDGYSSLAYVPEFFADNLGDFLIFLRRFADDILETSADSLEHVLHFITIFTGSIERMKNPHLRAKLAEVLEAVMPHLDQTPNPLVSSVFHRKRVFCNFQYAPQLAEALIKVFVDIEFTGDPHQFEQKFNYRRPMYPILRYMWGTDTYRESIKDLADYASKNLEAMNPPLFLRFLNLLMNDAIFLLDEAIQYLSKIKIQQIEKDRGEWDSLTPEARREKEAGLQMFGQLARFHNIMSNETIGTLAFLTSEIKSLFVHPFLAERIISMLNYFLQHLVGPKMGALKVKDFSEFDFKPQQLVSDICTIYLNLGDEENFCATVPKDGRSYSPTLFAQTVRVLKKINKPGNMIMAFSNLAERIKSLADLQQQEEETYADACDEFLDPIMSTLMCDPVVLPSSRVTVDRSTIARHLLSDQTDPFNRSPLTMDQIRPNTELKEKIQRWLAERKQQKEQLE
UniProt Q53S58, sequence (Q53S58 whole entry, looked up): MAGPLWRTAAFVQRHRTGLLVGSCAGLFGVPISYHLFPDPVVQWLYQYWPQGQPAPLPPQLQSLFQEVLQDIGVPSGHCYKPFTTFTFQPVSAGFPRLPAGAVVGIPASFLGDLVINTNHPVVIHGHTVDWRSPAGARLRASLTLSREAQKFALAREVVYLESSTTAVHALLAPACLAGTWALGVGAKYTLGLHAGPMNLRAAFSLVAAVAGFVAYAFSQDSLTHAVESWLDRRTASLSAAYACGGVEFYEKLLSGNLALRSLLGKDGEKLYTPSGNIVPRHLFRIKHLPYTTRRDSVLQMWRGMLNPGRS
UniProt Q9NQH7, sequence (Q9NQH7 whole entry, looked up): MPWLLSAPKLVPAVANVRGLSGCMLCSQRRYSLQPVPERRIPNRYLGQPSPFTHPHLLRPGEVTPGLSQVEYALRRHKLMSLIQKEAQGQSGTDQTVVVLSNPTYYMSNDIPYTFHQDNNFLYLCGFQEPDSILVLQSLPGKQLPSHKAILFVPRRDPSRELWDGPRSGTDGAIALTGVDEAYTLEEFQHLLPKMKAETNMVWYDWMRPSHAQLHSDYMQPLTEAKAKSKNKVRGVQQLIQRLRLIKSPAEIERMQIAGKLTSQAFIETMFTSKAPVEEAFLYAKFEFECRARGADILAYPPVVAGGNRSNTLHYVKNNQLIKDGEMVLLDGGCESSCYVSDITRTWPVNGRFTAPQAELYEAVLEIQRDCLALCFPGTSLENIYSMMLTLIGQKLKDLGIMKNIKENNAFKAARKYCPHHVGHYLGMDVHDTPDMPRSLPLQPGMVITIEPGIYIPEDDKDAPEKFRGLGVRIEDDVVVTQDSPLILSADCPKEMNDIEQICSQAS
UniProt O43617, sequence (O43617 whole entry, looked up): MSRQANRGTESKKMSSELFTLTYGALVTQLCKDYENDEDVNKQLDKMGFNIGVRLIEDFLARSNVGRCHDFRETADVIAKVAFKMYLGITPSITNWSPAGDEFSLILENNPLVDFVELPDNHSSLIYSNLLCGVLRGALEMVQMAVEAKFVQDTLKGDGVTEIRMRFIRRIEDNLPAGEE
UniProt P07951, sequence (P07951 whole entry, looked up): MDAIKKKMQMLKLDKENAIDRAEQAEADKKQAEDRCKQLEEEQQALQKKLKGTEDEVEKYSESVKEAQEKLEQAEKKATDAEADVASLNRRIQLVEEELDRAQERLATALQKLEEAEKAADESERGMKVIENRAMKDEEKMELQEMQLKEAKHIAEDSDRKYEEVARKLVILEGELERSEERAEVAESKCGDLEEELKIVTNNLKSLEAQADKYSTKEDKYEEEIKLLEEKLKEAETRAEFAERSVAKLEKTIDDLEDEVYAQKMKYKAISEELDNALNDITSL

Row | Target | log2 fold change (IRAK-1-4 Inhibitor I) | log2 fold change (ibrutinib) | log2 fold change [1] | log2 fold change (ralimetinib) | log2 fold change [2] | log2 fold change [3] | log2 fold change [4] | log2 fold change (pinometostat) | log2 fold change [5] | log2 fold change [6] | log2 fold change [7] | log2 fold change [8] | log2 fold change [9] | log2 fold change [10] | log2 fold change (Nexturastat A) | log2 fold change (vemurafenib) | log2 fold change [11] | log2 fold change [12] | log2 fold change (givinostat) | log2 fold change (barasertib)
1 | TRMT2A (UniProt Q8IZ69) | -0.028 | 0.005 | -0.098 | 0.039 | 0.013 | -0.146 | 0.034 | 0.085 | 0.018 | -0.142 | 0.083 | -0.02 | -0.009 | 0.005 | 0.013 | 0.022 | -0.032 | 0.085 | -0.123 | -0.003
2 | TOM1L1 (UniProt O75674) | 0.006 | -0.001 | -0.014 | -0.047 | -0.013 | 0.019 | 0.028 | -0.023 | 0.006 | -0.019 | -0.101 | 0.005 | 0.057 | 0.019 | -0.038 | 0.102 | 0.015 | -0.07 | 0.024 | 0.03
3 | XRCC5 (UniProt P13010) | -0.264 | -0.104 | -0.214 | 0.083 | -0.175 | -0.505 (active) | 0.126 | -0.01 | 0 | -0.065 | 0.073 | -0.08 | 0.044 | 0.143 | 0.033 | 0.115 | 0.189 | 0.109 | 0.234 | 0.143
4 | VPS18 (UniProt Q9P253) | -0.02 | -0.029 | -0.029 | -0.037 | -0.024 | -0.319 | 0.053 | 0.055 | -0.019 | 0.059 | 0.051 | -0.025 | -0.029 | -0.004 | 0.04 | 0.017 | 0.017 | 0.004 | 0.035 | 0.088
5 | TPM2 (UniProt P07951) | 0.013 | -0.018 | 0.027 | 0.059 | -0.053 | 0.037 | -0.163 | -0.1 | 0.079 | -0.103 | 0.048 | -0.019 | -0.047 | 0.212 | -0.138 | 0.03 | 0.001 | 0.405 | -0.011 | 0.04
6 | WARS2 (UniProt Q9UGM6) | -0.016 | -0.075 | -0.031 | -0.017 | -0.144 | -0.204 | 0.016 | -0.053 | -0.026 | -0.004 | -0.03 | 0.032 | 0.018 | 0.074 | -0.128 | 0.048 | 0.136 | 0.042 | -0.026 | 0.012
7 | TRAPPC3 (UniProt O43617) | 0.03 | -0.032 | -0.056 | -0.083 | -0.033 | -0.105 | 0.001 | -0.029 | 0.031 | 0.008 | 0 | 0.023 | 0.061 | 0.042 | -0.218 (active) | 0.023 | 0.01 | -0.006 | -0.051 | 0.025
8 | USP15 (UniProt Q9Y4E8) | -0.028 | -0.034 | 0.008 | -0.004 | -0.067 | -0.154 | 0.012 | 0.012 | 0 | -0.019 | 0.025 | -0.044 | 0.023 | 0.027 | -0.001 | 0.04 | 0.053 | 0.041 | 0.025 | 0.06
9 | UBE4A isoform 2 (UniProt Q14139) | -0.114 | -0.125 | -0.017 | 0.02 | -0.032 | -0.376 (active) | 0.096 | 0.093 | 0.098 | 0.041 | -0.064 | -0.058 | -0.029 | 0.01 | 0.061 | 0.048 | 0.097 | 0.021 | 0.073 | 0.065
10 | USP34 (UniProt Q70CQ2) | 0.005 | -0.091 | -0.033 | -0.017 | -0.14 | -0.114 | -0.016 | 0.079 | -0.04 | -0.176 | -0.02 | -0.094 | 0.077 | 0 | -0.12 | 0.08 | 0.032 | 0.052 | 0.094 | 0.069
11 | XPO6 (UniProt Q96QU8) | -0.131 | 0.246 | -0.038 | 0.083 | 0.434 (active) | -0.189 | -0.023 | 0.646 (active) | -0.08 | 0.067 | 0.008 | -0.221 | 0.041 | -0.369 | 0.767 (active) | 0.082 | 0.13 | 0.028 | 0.068 | -0.003
12 | XPNPEP3 (UniProt Q9NQH7) | 0.061 | 0.044 | 0.019 | -0.013 | 0.021 | -0.002 | -0.018 | -0.015 | -0.003 | -0.028 | -0.045 | 0.024 | 0.005 | 0.017 | -0.08 | 0.011 | -0.012 | 0.013 | -0.218 | -0.016
13 | VPS28 (UniProt Q9UK41) | -0.052 | 0.058 | -0.018 | -0.051 | -0.13 | -0.189 | 0.027 | 0.059 | 0.075 | 0.04 | 0.029 | -0.044 | 0.055 | 0.004 | -0.018 | 0.041 | -0.008 | -0.074 | -0.024 | 0.061
14 | TMEM177 (UniProt Q53S58) | 0.06 | 0.079 | 0.007 | -0.068 | -0.023 | -0.131 | 0.045 | -0.02 | -0.007 | 0.028 | 0.043 | 0.045 | -0.008 | 0.048 | -0.092 | 0.05 | 0.05 | -0.038 | 0.005 | -0.019
15 | VPS52 (UniProt Q8N1B4) | -0.057 | 0.068 | 0 | 0.05 | -0.161 | -0.02 | 0.088 | 0.048 | -0.018 | 0.142 | -0.071 | -0.001 | -0.009 | 0.005 | 0.079 | 0.023 | 0.006 | 0.048 | -0.004 | 0.054
16 | TMTC3 (UniProt Q6ZXV5) | 0.007 | -0.033 | -0.007 | 0 | 0.022 | -0.218 | 0.028 | -0.019 | -0.008 | 0.018 | -0.05 | -0.009 | 0.019 | 0.007 | 0.067 | -0.052 | 0.013 | -0.013 | -0.032 | 0.032
